Rows were chosen to be rich in hits. Some 3.5% of all compounds tested hit in one or more screens of this group.
TEAD-YAP inh – TEAD-YAP interaction inhibition, primary screen, TEAD-YAP interaction inhibitor project, luminescence, HEK-TIYL cells. TEAD-Gal4/YAP UAS-luciferase luminescence. inhibition, % at 9.12 µM. hit rate 1.4% among 640,000. AID 1259422, 2018; in the data active = inhibition above about 32%;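 also: 0% = median of test compound wells and 100% = reference inhibitor wells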
GPR151 activ – activators of human GPR151, primary screen, cell-based, PathHunter beta-arrestin, luminescence | G-protein coupled receptor 151 (Homo sapiens), Q8TDV0 | PathHunter beta-arrestin GPR151 cells | activation, % at 11.2 µM | hit rate 1% among 650,000; in the data active = activation above about 4.9%;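 also: 0% = median of compound wells and 100% = cells with positive control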
MITF inh – MITF inhibitors, primary screen, biochemical, AlphaScreen, human. Microphthalmia-associated transcription factor (Homo sapiens), O75030. AlphaScreen MITF homodimerization, bead proximity signal. inhibition, % at 2.6 µM. hit rate 0.91% among 650,000; in the data active = inhibition above about 50%;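 also: 0% = vehicle wells with protein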
Target sequence (O75030 whole entry, looked up): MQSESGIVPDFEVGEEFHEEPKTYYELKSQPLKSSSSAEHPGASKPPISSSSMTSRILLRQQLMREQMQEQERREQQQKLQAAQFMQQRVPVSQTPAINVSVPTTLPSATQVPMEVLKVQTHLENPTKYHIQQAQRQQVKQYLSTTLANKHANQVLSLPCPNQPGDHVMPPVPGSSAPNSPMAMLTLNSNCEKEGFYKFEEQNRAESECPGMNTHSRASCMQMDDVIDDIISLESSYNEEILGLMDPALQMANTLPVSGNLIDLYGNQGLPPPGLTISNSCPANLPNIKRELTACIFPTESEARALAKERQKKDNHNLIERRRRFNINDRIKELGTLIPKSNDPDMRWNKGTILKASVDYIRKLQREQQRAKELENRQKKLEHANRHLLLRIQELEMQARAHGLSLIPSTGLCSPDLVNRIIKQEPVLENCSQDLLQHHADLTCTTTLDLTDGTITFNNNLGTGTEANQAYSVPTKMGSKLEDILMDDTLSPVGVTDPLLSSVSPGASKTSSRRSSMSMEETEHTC
FBW7 act – FBW7 E3 ligase activators, primary screen, biochemical, AlphaScreen, human; F-box/WD repeat-containing protein 7 (Homo sapiens), Q969H0; AlphaScreen FBW7–phospho-cyclin E peptide binding, activator screen; normalized activity (activation), % at 26.1 µM; hit rate 0.13% among 650,000; in the data active = normalized activity above about 1.9%;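 also: purified mutant Fbw7 with reduced substrate affinity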
Active calls of the source: *; ! = not active in a repeat.

SMILES	TEAD-YAP inh	GPR151 activ	MITF inh	FBW7 act
CC(C)(C)NC(=O)c1cccc(NC(=O)c2cccc(O)c2)c1	34.1*	-1.0	14.2	0.3
Cc1ccc2oc(=O)cc(CSc3nc(C)cc(C)c3C#N)c2c1	50.9*	-2.2	-7.5	0.1
Cc1ccc(N=c2c([N+](=O)[O-])nn(-c3cccc(C)c3)n2O)cc1	2.8	0.6	22.1	-0.8
COc1cccc(NC(=O)CNC(=O)c2nn(-c3ccc(OC)c(OC)c3)c(=O)c3ccccc23)c1	34.3*	-0.6	-1.4	0.2
COc1cccc(Nc2cc(C)nc3ccc(Cl)cc23)c1	43.7*	0.0	8.0	-0.1
COc1cc(C(=O)N2CCN(Cc3ccc(C)cc3)CC2)cc(OC)c1OC	7.3	0.2	48.0	0.0
COc1ccc(CN2CCC(C(=O)NCCc3ccccc3)CC2)cc1	0.4	0.7	36.2	0.1
COc1cc(Nc2nc(-c3ccc(C(=O)NC4CC4)cc3)nc3c2ncn3-c2ccccc2)cc(OC)c1OC	12.7	-0.1	10.8	0.1
COc1ccc([N+](=O)[O-])cc1NC(=O)CSCc1c(F)cccc1Cl	0.2	4.5	1.8	-0.1
Cc1nc(N=Nc2cc(S(=O)(=O)O)c3cc([N+](=O)[O-])cc(S(=O)(=O)O)c3c2)c(COP(=O)(O)O)c(C=O)c1O	-12.1	-1.3	77.2*!	-0.2
CN1C(=O)c2ccccc2C(C(=O)NC2CCCCCC2)C1c1cccs1 (centres undefined)	-14.3	-0.5	11.4	0.1
COc1ccc(/C=C/C(=O)Nc2sc3c(c2C(N)=O)CCCCC3)cc1	4.0	-0.1	12.9	0.0
Cc1cc(NC(=O)c2ccc(S(=O)(=O)NC3CC3)cc2)c2cc(F)cc(F)c2n1	47.9*	-0.6	-11.4	-0.5
CC(C)N(C(=O)NC(=O)Nc1cccc(C(F)(F)F)c1)S(=O)(=O)c1ccccc1	4.8	2.0	-5.2	0.2
Cc1cc(Nc2c(C)cccc2C)n2ncnc2n1	-5.3	-0.7	0.1	0.1
COc1ccc(Nc2nc(-c3c(C)nc4ccccn34)cs2)cc1	61.6*	0.7	-0.4	-0.1
Cc1cccc(-n2c(O)c(C=Nc3ccccc3C)c(=O)[nH]c2=S)c1	-14.9	1.4	-2.2	0.2
COc1cccc(Cn2ccn(-c3cccc(Cl)c3)c(=O)c2=O)c1	52.7*	-1.7	-3.3	-0.1
CC(=O)Nc1ccc2nc(SCC(=O)N3CCN(c4ccccc4)CC3)sc2c1	14.2	-1.1	9.8	0.9
COCCCNc1ncnc2scc(-c3ccccc3)c12	59.1*	2.0	2.4	0.1
COc1ccc(N(CC(=O)NC(C)c2ccccc2)S(=O)(=O)c2ccccc2)cc1 (centres undefined)	3.3	1.0	3.5	0.0
Cc1ccc(-c2nnc(Cc3ccccc3)o2)cc1	-58.3	-2.2	-10.4	0.0
O=C(NN1C(=O)CSC1=S)C(=O)NN1C(=O)CSC1=S	-7.0	0.9	64.0*	-0.2
NNc1nc(Nc2ccccc2)nc(Nc2ccccc2)n1	35.0*	-0.5	3.9	-0.8
N#Cc1ccc(-c2cnc3ccc(NCCc4cccnc4)nn23)cc1	34.1*	-0.8	15.1	-0.4
SMILES	TEAD-YAP inh	GPR151 activ	MITF inh	FBW7 act
CCOc1ccc(C(=O)Oc2ccc(-c3nc4ccc(C)cc4s3)cc2)cc1Br	37.0*	-1.1	17.3	0.1
O=C1CCCC2=C1C(c1cccs1)Nc1ccc(C(=O)c3ccccc3)cc1N2 (centres undefined)	54.8*	0.0	-3.0	0.0
Cc1ccc(-c2cn(-c3ccccc3)c3[n+]2CCCS3)cc1	68.2*	0.1	16.1	-0.1
COC(=O)/C(N=Nc1ccc(-c2ccccc2)cc1)=C(/O)CCl	60.9*	-7.1	7.3	-0.1
O=C(Nc1ccncc1)c1ccc(C(=O)Nc2ccncc2)cc1	5.2	0.3	1.2	0.4
O=C(CN1Cc2ccccc2C1=O)N1CCCC1	-12.0	-1.8	4.2	0.0
Cc1ccc2oc(-c3cccc(N)c3)nc2c1	-6.5	-8.9	4.5	-0.1
CCOC(=O)N1CCc2c(sc(NC(=O)/C=C/c3ccccc3)c2C#N)C1	34.7*	-2.0	-8.8	0.0
c1ccc(Nc2nc(Nc3ccc4ncccc4c3)nc3c2ncn3-c2ccsc2)cc1	57.5*	2.6	9.9	-0.1
COc1ccc(C(=O)COC(=O)CCC(=O)Nc2ccc(Cl)c(Cl)c2)cc1	1.6	1.9	-6.3	0.2
CC(=O)/C(C(=N)N1CCOCC1)=C(/C)O	-4.6	0.5	-1.9	-0.1
Cn1c2c(c(=O)n(C)c1=O)C(c1ccccc1)C1=C(CC(C)(C)CC1=O)N2 (centres undefined)	10.4	3.2	10.3	-0.1
C=CCc1cc(/C=C2/SC(=O)N(CC(=O)OCC)C2=O)cc(OCC)c1O	-3.6	-2.0	5.3	-0.1
CCCNc1cc(-c2ccccc2)ncn1	-25.7	-1.8	0.2	-0.1
Cc1ccc(C)c(S(=O)(=O)N2CCN3C(=O)[C@H](C)N(C)C(=O)[C@H]3C2)c1	2.6	0.1	4.9	-0.2
CCC1CCC(C(=O)Nc2ccc(OC)cc2)CC1 (centres undefined)	-49.1	-1.1	-2.5	0.0
COc1cc(Nc2cc(N3CCC(C)CC3)c3noc4c3c2C(=O)c2ccccc2-4)cc(OC)c1OC	42.7*	2.9	38.8	-0.2
COc1ccc(CN2CCN(S(=O)(=O)c3ccc(Cl)cc3)CC2)c(OC)c1OC	-4.2	0.6	5.2	0.1
N=c1sc2c(n1CC(=O)c1ccc(F)cc1)CCCC2	55.9*	-9.0	-5.1	0.1
CCCNc1ccnc2c(-c3cccc(CO)c3)cnn12	102.0*	-4.6	1.7	-0.4
COc1cc2ccccc2cc1C(=O)Nc1cccc(NC(=O)c2ccccc2)c1	-5.9	-2.0	0.0	-0.1
Oc1c(Cl)cc(Cl)cc1/C=N/Nc1nc2ccccc2[nH]1	60.7*	0.4	-22.3	-0.1
COc1ccc(CN2CCN(C(=O)CC(C)C)CC2)c(OC)c1OC	7.4	-0.2	39.9	0.0
COc1ccc(Nc2c(-c3ccccc3)c(=O)c2=O)cc1Cl	54.8*	1.2	98.5*	-0.2
CN1C(=O)[C@H]2CN(C(=O)c3ccc(Cl)cc3)CCN2C(=O)[C@@H]1CO	-0.6	-0.5	15.0	0.0
COc1ccc(S(=O)(=O)Oc2ccccc2NC(C)=O)c2ccccc12	54.9*	0.3	2.1	0.0
N#Cc1c(SCC(=O)O)nc(N2CCCCC2)c2c1CCCC2	5.0	0.2	-1.3	0.0
CCc1ccccc1NC1C=CS(=O)(=O)C1 (centres undefined)	33.7*	0.7	14.1	0.2
CCOC(=O)C1=C(C)Nc2ncnn2C1c1cc(OC)c(OC)cc1OC (centres undefined)	-4.8	1.0	14.7	-0.1
COc1ccc(C(=O)Nc2ncc(Cc3ccc(C)cc3)s2)cc1OC	39.1*	-0.8	9.9	1.1
